# Laboratory results from PMC7862700, “An all-to-all approach to the identification of sequence-specific readers for epigenetic DNA modifications on cytosine”.
# Legend:
# Assay in all cases: DAPPL (digital affinity profiling via proximity ligation, sequencing); 10 mM Tris-HCl pH 7.5, 50 mM NaCl, 1 mM DTT, 4% glycerol, room temperature, 30 min; GST-TFs on glutathione beads, 16-mer random dsDNA library, 0.1% formaldehyde crosslink after washing; high values mean tight binding
# FLI1 = molecular target: T1, FLI1 (Homo sapiens, UniProt Q01543 1-452); details: protein: recombinant; tags: N-terminal GST; dsDNA, one strand shown
# T1 sequence: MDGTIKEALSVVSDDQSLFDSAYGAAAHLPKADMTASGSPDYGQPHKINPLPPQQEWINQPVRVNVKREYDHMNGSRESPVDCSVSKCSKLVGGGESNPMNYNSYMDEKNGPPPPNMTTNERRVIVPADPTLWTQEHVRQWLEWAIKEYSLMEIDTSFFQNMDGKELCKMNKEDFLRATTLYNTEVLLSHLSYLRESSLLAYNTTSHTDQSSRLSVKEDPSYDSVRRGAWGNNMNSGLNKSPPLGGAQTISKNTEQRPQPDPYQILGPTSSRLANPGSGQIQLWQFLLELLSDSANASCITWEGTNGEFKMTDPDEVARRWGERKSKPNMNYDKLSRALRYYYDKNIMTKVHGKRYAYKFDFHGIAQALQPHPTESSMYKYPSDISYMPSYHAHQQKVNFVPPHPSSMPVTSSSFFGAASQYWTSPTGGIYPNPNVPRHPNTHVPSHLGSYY
# Procedure, shortened: (§1)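 Human transcription factors were made in yeast as GST fusions, captured on glutathione beads and barcoded with DNA. With a tag-only sample included, the pool was incubated with 200 nmole of a random double-stranded 16-mer DNA library in Tris/NaCl/DTT/glycerol buffer at room temperature for 30 min, then crosslinked with 0.1% formaldehyde after washing, ligated by proximity, amplified and sequenced. For binding signal, each hexamer's read frequency for a factor is divided by its frequency for the tag-only sample.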
# GABPA = molecular target: T2, GABPA (Homo sapiens, UniProt Q06546 1-454); details: protein: recombinant; tags: N-terminal GST; dsDNA, one strand shown
# T2 sequence: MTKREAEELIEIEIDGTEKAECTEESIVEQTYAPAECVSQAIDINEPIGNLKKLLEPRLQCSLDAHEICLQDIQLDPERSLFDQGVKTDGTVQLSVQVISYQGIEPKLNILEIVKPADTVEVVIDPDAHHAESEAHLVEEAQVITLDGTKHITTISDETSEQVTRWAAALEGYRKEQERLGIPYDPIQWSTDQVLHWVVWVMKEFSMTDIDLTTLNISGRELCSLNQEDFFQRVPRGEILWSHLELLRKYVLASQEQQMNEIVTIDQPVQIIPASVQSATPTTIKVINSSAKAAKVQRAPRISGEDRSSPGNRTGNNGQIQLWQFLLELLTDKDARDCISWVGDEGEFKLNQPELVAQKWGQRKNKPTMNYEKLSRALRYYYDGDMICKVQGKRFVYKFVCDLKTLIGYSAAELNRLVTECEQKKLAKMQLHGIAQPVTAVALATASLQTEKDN
# Procedure, shortened: as §1
# ELF1 = ELF1 (Homo sapiens, UniProt P32519 1-619); details: protein: recombinant; tags: N-terminal GST; dsDNA, one strand shown
# Procedure, shortened: as §1
# EHF = molecular target: T3, EHF (Homo sapiens, UniProt Q9NZC4 1-300); details: protein: recombinant; tags: N-terminal GST; dsDNA, one strand shown
# T3 sequence: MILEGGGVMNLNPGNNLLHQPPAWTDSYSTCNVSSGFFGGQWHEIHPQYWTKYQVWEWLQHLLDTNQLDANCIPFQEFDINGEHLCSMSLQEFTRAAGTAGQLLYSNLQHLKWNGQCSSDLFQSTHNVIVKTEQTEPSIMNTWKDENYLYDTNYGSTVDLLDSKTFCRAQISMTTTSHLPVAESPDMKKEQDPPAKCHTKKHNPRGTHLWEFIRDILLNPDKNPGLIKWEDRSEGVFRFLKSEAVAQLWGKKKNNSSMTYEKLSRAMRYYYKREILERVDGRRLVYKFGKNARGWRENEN
# Procedure, shortened: as §1
# SPI1 = SPI1 (Homo sapiens, UniProt P17947 1-270); details: protein: recombinant; tags: N-terminal GST; dsDNA, one strand shown
# Procedure, shortened: as §1
# SPIB = SPIB (Homo sapiens, UniProt Q01892 1-262); details: protein: recombinant; tags: N-terminal GST; dsDNA, one strand shown
# Procedure, shortened: as §1
# ELK3 = molecular target: T4, ELK3 (Homo sapiens, UniProt P41970 1-407); details: protein: recombinant; tags: N-terminal GST; dsDNA, one strand shown
# T4 sequence: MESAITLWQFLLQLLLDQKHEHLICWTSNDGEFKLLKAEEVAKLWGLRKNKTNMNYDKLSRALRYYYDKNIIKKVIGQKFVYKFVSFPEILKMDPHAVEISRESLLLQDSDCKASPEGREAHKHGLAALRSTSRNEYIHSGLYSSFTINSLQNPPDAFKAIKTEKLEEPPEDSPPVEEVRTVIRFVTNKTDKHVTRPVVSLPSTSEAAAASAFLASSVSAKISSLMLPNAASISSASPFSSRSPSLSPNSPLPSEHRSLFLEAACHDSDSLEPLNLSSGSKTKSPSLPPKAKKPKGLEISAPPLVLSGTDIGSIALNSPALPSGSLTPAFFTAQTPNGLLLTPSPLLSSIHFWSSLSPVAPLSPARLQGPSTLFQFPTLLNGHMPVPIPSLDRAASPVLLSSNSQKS
# Procedure, shortened: as §1
# ETV5 = ETV5 (Homo sapiens, UniProt P41161 1-510); details: protein: recombinant; tags: N-terminal GST; dsDNA, one strand shown
# Procedure, shortened: as §1
# HSF1 = HSF1 (Homo sapiens, UniProt Q00613 1-529); details: protein: recombinant; tags: N-terminal GST; chain copies: 3; dsDNA, one strand shown
# Procedure, shortened: as §1
# SPIC = molecular target: T5, SPIC (Homo sapiens, UniProt Q8N5J4 1-248); details: protein: recombinant; tags: N-terminal GST; dsDNA, one strand shown
# T5 sequence: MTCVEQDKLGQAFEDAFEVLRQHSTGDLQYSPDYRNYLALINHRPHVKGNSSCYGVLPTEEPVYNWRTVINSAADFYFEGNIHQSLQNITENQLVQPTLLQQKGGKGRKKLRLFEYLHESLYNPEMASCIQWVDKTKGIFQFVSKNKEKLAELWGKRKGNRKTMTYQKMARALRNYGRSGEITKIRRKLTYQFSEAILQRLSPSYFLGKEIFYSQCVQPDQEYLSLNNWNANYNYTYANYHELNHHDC
# Procedure, shortened: as §1
# ELF4 = ELF4 (Homo sapiens, UniProt Q99607 1-663); details: protein: recombinant; tags: N-terminal GST; dsDNA, one strand shown
# Procedure, shortened: as §1
# ELK4 = molecular target: T6, ELK4 (Homo sapiens, UniProt P28324-2 1-405); details: protein: recombinant; tags: N-terminal GST; dsDNA, one strand shown
# T6 sequence: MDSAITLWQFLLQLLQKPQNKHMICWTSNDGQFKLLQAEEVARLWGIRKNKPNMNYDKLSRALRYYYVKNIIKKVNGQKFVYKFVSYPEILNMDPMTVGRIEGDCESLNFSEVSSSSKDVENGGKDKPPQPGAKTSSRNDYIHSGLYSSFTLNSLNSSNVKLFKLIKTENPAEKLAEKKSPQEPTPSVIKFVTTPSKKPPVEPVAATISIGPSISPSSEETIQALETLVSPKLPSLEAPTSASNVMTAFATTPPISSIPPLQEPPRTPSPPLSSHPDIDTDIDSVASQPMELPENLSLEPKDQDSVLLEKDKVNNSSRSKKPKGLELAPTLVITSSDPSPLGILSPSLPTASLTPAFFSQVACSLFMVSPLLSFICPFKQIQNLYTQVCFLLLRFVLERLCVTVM
# Procedure, shortened: as §1
# ETV2 = molecular target: T7, ETV2 (Homo sapiens, UniProt O00321 1-342); details: protein: recombinant; tags: N-terminal GST; dsDNA, one strand shown
# T7 sequence: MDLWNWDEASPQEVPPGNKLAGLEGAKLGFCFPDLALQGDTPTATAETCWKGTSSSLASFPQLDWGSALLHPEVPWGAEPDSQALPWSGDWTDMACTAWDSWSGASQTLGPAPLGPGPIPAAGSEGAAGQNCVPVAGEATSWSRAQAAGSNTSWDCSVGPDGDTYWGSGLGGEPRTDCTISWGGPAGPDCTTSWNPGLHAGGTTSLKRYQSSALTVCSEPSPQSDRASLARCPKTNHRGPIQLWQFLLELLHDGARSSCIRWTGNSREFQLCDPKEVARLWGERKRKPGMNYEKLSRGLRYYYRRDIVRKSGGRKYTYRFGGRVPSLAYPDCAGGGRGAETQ
# Procedure, shortened: as §1
# CRX = CRX (Homo sapiens, UniProt O43186 1-299); details: protein: recombinant; tags: N-terminal GST; dsDNA, one strand shown
# Procedure, shortened: as §1
# ETV1 = ETV1 (Homo sapiens, UniProt P50549 1-477); details: protein: recombinant; tags: N-terminal GST; dsDNA, one strand shown
# Procedure, shortened: as §1
# ETV1, sequence (P50549 whole entry): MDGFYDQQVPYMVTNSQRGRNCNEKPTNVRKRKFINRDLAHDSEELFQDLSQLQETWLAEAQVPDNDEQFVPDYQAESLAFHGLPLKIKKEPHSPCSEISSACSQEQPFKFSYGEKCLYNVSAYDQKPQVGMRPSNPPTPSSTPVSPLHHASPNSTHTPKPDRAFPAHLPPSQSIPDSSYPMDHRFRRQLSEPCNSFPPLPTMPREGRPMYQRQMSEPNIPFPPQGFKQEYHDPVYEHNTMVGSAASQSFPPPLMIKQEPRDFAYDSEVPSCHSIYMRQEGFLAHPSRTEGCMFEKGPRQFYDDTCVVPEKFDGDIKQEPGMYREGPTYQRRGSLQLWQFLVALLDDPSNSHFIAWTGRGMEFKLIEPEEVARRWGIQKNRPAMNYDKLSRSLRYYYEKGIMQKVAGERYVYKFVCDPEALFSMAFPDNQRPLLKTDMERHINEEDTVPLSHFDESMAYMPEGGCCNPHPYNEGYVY
# ETV5, sequence (P41161 whole entry): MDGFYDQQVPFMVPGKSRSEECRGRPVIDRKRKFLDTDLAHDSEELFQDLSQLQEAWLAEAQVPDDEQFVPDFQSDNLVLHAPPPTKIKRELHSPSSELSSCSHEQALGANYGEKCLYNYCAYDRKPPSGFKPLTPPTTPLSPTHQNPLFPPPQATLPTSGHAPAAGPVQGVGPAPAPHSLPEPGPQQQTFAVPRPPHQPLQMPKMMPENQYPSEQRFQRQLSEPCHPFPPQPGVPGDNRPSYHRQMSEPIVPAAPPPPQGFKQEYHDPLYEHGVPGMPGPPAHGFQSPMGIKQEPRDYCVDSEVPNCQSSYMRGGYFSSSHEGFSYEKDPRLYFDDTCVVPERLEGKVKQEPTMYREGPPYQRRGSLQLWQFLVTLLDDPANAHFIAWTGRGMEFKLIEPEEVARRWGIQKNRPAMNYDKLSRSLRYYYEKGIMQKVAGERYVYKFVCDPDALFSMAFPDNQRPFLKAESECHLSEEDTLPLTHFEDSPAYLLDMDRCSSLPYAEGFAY
# CRX, sequence (O43186 whole entry): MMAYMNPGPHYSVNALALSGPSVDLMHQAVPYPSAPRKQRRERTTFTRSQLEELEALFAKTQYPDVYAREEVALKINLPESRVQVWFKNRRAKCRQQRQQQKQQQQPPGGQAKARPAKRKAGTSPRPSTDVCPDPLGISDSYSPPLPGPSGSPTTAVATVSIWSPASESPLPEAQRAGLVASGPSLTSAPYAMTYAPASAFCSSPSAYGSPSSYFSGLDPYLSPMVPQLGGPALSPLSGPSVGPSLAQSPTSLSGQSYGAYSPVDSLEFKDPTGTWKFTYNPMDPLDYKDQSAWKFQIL
# HSF1, sequence (Q00613 whole entry): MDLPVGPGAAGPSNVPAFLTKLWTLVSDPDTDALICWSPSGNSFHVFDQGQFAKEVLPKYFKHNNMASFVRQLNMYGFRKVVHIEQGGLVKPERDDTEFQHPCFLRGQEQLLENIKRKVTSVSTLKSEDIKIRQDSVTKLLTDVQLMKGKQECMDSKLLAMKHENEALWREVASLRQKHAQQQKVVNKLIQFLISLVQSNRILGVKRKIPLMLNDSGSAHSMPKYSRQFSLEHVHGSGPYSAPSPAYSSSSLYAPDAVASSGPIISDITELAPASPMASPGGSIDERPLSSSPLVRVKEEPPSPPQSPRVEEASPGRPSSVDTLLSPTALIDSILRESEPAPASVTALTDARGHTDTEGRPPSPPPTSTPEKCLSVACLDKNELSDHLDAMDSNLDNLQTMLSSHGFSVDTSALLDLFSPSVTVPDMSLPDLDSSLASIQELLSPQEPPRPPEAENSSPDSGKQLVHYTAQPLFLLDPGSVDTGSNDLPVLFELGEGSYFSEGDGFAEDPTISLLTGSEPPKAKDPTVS
# ELF4, sequence (Q99607 whole entry): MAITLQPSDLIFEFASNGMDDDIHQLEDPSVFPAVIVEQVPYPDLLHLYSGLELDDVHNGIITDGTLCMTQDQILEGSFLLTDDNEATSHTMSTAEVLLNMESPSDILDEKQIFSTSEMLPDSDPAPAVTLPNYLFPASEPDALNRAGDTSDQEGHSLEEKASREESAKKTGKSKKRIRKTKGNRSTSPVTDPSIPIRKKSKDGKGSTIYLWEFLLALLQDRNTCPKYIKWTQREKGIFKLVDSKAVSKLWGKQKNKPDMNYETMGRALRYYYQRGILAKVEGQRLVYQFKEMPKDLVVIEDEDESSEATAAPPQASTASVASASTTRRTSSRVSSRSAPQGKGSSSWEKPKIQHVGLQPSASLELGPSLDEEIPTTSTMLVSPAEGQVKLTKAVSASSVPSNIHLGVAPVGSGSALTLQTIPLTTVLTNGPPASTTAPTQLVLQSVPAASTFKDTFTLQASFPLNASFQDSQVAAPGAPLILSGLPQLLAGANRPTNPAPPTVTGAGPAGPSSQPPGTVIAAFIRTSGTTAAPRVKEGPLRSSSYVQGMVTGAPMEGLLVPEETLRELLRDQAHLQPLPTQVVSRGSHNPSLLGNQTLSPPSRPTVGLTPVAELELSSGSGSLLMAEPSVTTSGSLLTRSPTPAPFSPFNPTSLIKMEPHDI
# ELF1, sequence (P32519 whole entry): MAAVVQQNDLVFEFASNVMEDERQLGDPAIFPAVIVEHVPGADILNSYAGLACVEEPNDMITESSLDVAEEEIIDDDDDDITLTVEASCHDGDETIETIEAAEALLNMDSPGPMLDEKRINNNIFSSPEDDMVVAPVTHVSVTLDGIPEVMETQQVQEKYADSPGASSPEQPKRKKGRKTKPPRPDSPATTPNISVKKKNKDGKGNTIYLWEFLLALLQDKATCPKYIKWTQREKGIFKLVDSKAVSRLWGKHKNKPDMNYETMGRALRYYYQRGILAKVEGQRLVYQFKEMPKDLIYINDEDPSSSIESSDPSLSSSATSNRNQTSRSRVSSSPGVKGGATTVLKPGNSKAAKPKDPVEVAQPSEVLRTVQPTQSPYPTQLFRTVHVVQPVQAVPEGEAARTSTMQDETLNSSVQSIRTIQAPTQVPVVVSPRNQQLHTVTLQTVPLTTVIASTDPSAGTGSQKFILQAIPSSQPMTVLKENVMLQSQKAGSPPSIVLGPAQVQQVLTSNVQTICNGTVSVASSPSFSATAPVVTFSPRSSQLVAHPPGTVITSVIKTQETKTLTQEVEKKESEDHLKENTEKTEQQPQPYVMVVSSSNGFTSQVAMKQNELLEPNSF
# SPIB, sequence (Q01892 whole entry): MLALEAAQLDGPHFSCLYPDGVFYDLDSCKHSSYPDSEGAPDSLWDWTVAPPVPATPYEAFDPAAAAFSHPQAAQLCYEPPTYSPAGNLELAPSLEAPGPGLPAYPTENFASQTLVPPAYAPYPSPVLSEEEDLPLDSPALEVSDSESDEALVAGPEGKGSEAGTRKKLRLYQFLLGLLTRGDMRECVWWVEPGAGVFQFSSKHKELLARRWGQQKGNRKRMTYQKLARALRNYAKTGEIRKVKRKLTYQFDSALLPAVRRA
sequence,measurement,setting,value
CTGTAA,binding signal,FLI1,"1.06 fold enrichment (6-mer frequency, TF over GST control)"
same,binding signal,GABPA,"1.07 fold enrichment (6-mer frequency, TF over GST control)"
same,binding signal,ELF1,"1.12 fold enrichment (6-mer frequency, TF over GST control)"
same,binding signal,EHF,"1.09 fold enrichment (6-mer frequency, TF over GST control)"
same,binding signal,SPI1,"1.11 fold enrichment (6-mer frequency, TF over GST control)"
same,binding signal,SPIB,"1.04 fold enrichment (6-mer frequency, TF over GST control)"
same,binding signal,ELK3,"1.24 fold enrichment (6-mer frequency, TF over GST control)"
same,binding signal,ETV5,"1.05 fold enrichment (6-mer frequency, TF over GST control)"
same,binding signal,HSF1,"1.09 fold enrichment (6-mer frequency, TF over GST control)"
same,binding signal,SPIC,"1.24 fold enrichment (6-mer frequency, TF over GST control)"
same,binding signal,ELF4,"1.06 fold enrichment (6-mer frequency, TF over GST control)"
same,binding signal,ELK4,"1.09 fold enrichment (6-mer frequency, TF over GST control)"
same,binding signal,ETV2,"1.21 fold enrichment (6-mer frequency, TF over GST control)"
same,binding signal,CRX,"1.25 fold enrichment (6-mer frequency, TF over GST control)"
same,binding signal,ETV1,"1 fold enrichment (6-mer frequency, TF over GST control)"
